Screening results (PubChem)
Compounds with a hit are over-represented: about 4.7% of the library has one in this group of screens.
TRHR PAM = TRH receptor (human) allosteric enhancement; TRHR cells, fluo-8 calcium fluorescence, EC20 TRH enhancement; P34981; enhancement, % at 2 µM; AID 493056; 360,000 compounds, 0.66% hits; in the data active = enhancement above about 30%; note: 0% is about no effect
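TRHR-expressing cells loaded with fluo-8 calcium dye were read kinetically (ex 480/em 530) during compound addition, then stimulated with an EC20 of TRH (10 nM final). Enhancement of the Gq-mediated intracellular calcium response was scored.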
D1 antagonist = antagonists of human D1 dopamine receptor. P21728. HEK293 TREx D1 cells, calcium flux, dopamine EC80; hits give low values. activity change, negative = inhibition, % at 10 µM. 360,000 compounds, 3.2% hits; in the data active = activity change below about -30%; note: % is set by controls: 0 for no effect and ±100 for the full control effect
Target sequence (P21728 whole entry, looked up): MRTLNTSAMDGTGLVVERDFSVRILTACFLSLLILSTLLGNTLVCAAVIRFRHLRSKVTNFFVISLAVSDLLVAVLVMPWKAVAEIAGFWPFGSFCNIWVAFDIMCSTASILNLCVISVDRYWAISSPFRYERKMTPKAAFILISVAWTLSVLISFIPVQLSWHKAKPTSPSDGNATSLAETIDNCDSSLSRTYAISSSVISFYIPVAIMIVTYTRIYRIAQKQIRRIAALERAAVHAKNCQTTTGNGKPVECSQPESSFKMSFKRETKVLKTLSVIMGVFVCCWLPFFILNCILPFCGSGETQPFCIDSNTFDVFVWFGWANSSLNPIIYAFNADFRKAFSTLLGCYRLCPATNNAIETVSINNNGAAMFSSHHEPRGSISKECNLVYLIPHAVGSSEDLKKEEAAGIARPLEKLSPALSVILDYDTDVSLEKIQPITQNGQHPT
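HEK293 T-REx cells expressing inducible, force-coupled D1 receptor; no-wash Ca dye, 30–90 min RT. Cmpd → 180 s read at 1 Hz → EC80 DA → 180 s read.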
D1 PAM = human D1 dopamine receptor positive modulation. AID 504651. potentiation, % at 10 µM. 360,000 compounds, 0.036% hits. HEK293 TREx D1 cells, calcium flux, dopamine EC20 potentiation. P21728; in the data active = potentiation above about 30%; note: 0% is about no effect
TRHR agonist = activates the human TRH receptor | 360,000 compounds, 0.18% hits | P34981 | activation, % at 2 µM | TRHR cells, calcium flux fluo-8, FDSS agonist mode; note: 0% is about no effect
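Agonist-mode FDSS calcium read (Ex 480/Em 530, 1 s cycles) in 1536-well TRHR cells with fluo-8 dye, after 10-cycle baseline and 23 nL compound addition; TRH at EC20 (10 nM final) added afterwards for the enhancer phase.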
D1 ag = human D1 receptor agonism; P21728; HEK293 T-REx D1 cells, calcium flux, agonist mode; activation, % at 2 µM; 360,000 compounds, 1% hits; AID 504660; note: 0% is about no effect
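Tetracycline-induced HEK293 TREx D1 cells, force-coupled to calcium signalling, were dye-loaded with a no-wash calcium kit. Compound was pin-added after a 10 s baseline. Fluorescence was read kinetically at 1 cycle/s for 180 s, with calcium rises flagged as agonism.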
* = called active by the depositor; nt = no result given. Cut-off read from the data, not from the text of the source, unless noted: active = activation above about 30%; inactive = the rest.

SMILES | TRHR PAM | D1 antagonist | D1 PAM | TRHR agonist | D1 ag
CC(C)CN1C(=O)c2ccccc2C1(O)Cc1ccccc1 (configuration not stated) | 1 | -37* | -1 | -1 | 5
O=C(COC(=O)COc1ccccc1)Nc1cccc([N+](=O)[O-])c1 | 7 | -34* | 0 | -1 | 6
COc1ccc(N2CCN(S(=O)(=O)c3ccc4c(c3)NC(=O)C(C)S4)CC2)cc1 (configuration not stated) | -3 | -38* | 2 | 1 | 14
COc1ccccc1NC(=O)c1ccc(NC(=O)COC(=O)C2CCCO2)cc1 (configuration not stated) | -1 | -11 | -2 | 0 | 2
Cc1ccc(CNC(=O)c2nc(SCc3cccc(C)c3)ncc2Cl)cc1 | -6 | -23 | 3 | 7 | 18
Cc1cccc(NC(=O)CNC(=O)CSc2nc(N)cc(N)n2)c1C | -3 | 9 | 1 | 0 | 2
Cc1cn(CC2COC(C)(C)O2)c(=O)[nH]c1=O (configuration not stated) | 9 | -30* | -3 | 1 | 3
COc1cccc(CNC(=O)CN2C(=O)CCCc3ccccc32)c1OC | 1 | 1 | -2 | 0 | 10
Cc1ccc(NC(=O)c2c(NC(=O)C(F)(F)F)sc3c2CCCCC3)cc1 | 9 | -42* | -2 | 2 | 32*
O=[S+]([O-])(NC[C@H]1CCC[C@H](CN[S+](=O)([O-])c2c(F)cccc2F)C1)c1ccc2c(c1)OCCO2 | 7 | 2 | 2 | 1 | 7
COc1ccc(Br)cc1CN1CCCC(C(=O)N2CCCCC2)C1 (configuration not stated) | -3 | -26 | -7 | 0 | 1
CCc1ccccc1NC(=O)Nc1cc(C(=O)NCc2cccc(F)c2)ccc1N1CCCC1 | -6 | -14 | -1 | 0 | 3
O=C1/C(=C\c2cccc([N+](=O)[O-])c2O)SC(=S)N1Cc1ccccc1 | -1 | -26 | 0 | 0 | 6
CC(NC(=O)COC(=O)c1ccc(N(C)C)cc1)c1ccccc1 (configuration not stated) | 2 | -70* | -8 | 0 | 0
COc1ccc(S(=O)(=O)N2CCN(CCOc3ccccc3Cl)CC2)cc1OC | 1 | -51* | -14 | 0 | 6
Oc1c(Br)cc(Br)cc1-c1nc2ccccc2s1 | -2 | -30* | -1 | -1 | 3
O=C(CNS(=O)(=O)c1ccccc1Br)OCC(=O)N1CCc2ccccc21 | -3 | -57* | -5 | 0 | 4
CCOc1ccc(NC2=C(Cl)C(=O)N(Cc3ccccc3)C2=O)cc1 | 3 | -30* | -8 | 0 | 4
CCC(=O)Nc1ccc2c(c1)C(=O)c1ccccc1C2=O | 4 | -3 | -3 | 0 | 0
COC(=O)c1ccc(CSc2c(C(C)C)cnc3c2c(=O)n(C)c(=O)n3C)cc1 | 2 | -7 | 1 | 0 | 1
Cc1ccc2cc(C#N)c(NCc3ccccc3)nc2c1 | 8 | -33* | -4 | 0 | 3
CCC(=O)N1N=C(c2ccc(C)cc2)CC1c1ccco1 (configuration not stated) | 3 | -37* | -3 | -2 | 3
CC(C)CN(CC(C)C)C(=O)COc1ccccc1C(N)=O | 4 | -35* | -1 | 0 | 4
Nc1nnc(SCC(=O)Nc2cccc(F)c2)s1 | 10 | -21 | -2 | -2 | 15
Cc1ccc(S(=O)(=O)Nc2cc3c(cc2C)n(C)c(=O)c(=O)n3C)c(C)c1 | -7 | -95* | -7 | 0 | 1
SMILES | TRHR PAM | D1 antagonist | D1 PAM | TRHR agonist | D1 ag
COc1ccccc1NS(=O)(=O)c1ccc2c(c1)NC(=O)C(C)S2 (configuration not stated) | -10 | 1 | -4 | 0 | 32*
COC(=O)c1cccc(Nc2nn3c(=O)c4cc5c(cc4nc3s2)OCO5)c1 | -1 | -4 | 0 | 0 | -1
CCNc1nc(Oc2ccc(C(=O)OC)cc2)nc(N(C)C)n1 | 4 | -31* | -5 | -1 | 12
COc1ccccc1NC(=S)N(Cc1cccnc1)Cc1ccccc1Cl | -1 | -13 | -3 | 0 | 1
COC(=O)C1=C(C)Nc2nc(-c3ccccc3)nn2C1c1ccc(C)o1 (configuration not stated) | -4 | -57* | -10 | -1 | 2
Oc1ccc(CNc2ccc(C(F)(F)F)cc2Cl)c2cccnc12 | 1 | 2 | 1 | -1 | 8
Cc1cc(C)c(-c2cc(C(=O)Nc3cc(C)ccc3C)[nH]n2)c(O)c1 | 33* | -23 | 0 | 0 | 4
CNCc1c(OCc2ccccc2F)ccc2ccccc12 | -1 | -81* | -3 | -1 | 39*
Cc1nc2ccn(Cc3cccs3)c(=O)c2cc1C(=O)NCc1ccccc1 | 12 | 0 | -2 | -1 | 3
CC(C)c1c(C(=O)N/N=C/c2cccnc2)nnn1-c1nonc1N | 6 | 2 | -9 | 1 | 7
Cc1ccc(C)c(C(=O)CCC(=O)OCn2nnc3ccccc3c2=O)c1 | -1 | -64* | -4 | -1 | 2
CC(=O)Nc1ccc(CN(C)CC2CCCN(CCc3cccc(C(F)(F)F)c3)C2)cc1 (configuration not stated) | 0 | -5 | -3 | 1 | 4
COc1cccc(N(C(=O)c2snc(C(N)=O)c2N)C(C(=O)NCC2CCCO2)c2ccc(F)cc2)c1 (configuration not stated) | -2 | -2 | nt | 0 | 4
CCOC(=O)c1c(C)[nH]c(C(=O)CN2C(=O)NC3(CCCC3)C2=O)c1C | 2 | 29 | 0 | 0 | 2
Cc1ccc2c(c1)C(c1ccccc1)N(C(=O)c1ccc(S(=O)(=O)N3CCCCC3)cc1)CC(=O)N2 (configuration not stated) | 0 | -48* | -2 | 0 | 5
Cc1cc2c(s1)c1cnn(Cc3ccc4ccccc4c3)c(=O)c1n2C | 4 | -2 | -5 | 0 | 4
Cc1ccc(CN2C3CCCC2CC(NC(=O)c2ccc(F)cc2)C3)cc1 (configuration not stated) | -1 | -45* | -12 | 1 | 8
Cc1cccc(N2CCN(C(=O)CN3C(=O)COc4ccc(S(=O)(=O)N5CCCCCC5)cc43)CC2)c1C | 6 | 24 | 7 | 1 | 5
Cc1ccc(-c2[nH]c3cc(C(=O)NCCCn4ccnc4)ccc3c(=O)c2O)cc1 | 7 | -57* | -8 | 3 | 5
Cc1ccnn1CC(=O)N/N=C/c1ccc2c(c1)OCO2 | 1 | -47* | -4 | -1 | 3
NS(=O)(=O)c1ccc(NC(=O)COC(=O)C2CCCCC2)cc1 | 0 | -11 | -1 | 0 | 3
